According to ChEMBL document CHEMBL1157539, “Thousands of chemical starting points for antimalarial lead identification” (Nature, 2010):

Tested on: HepG2
Assay: GSK_TCMDC: Percent inhibition of human HepG2 cell line. Test compounds present at 10uM.
Assay type: functional

| Compound | Inhibition [%] |
| --- | --- |
| O=CO.c1ccc(-c2ccc(CNCCCNc3nc4ccccc4[nH]3)cc2)cc1 | 20 |
| Fc1ccccc1-c1cc(Nc2ccncc2)nc(-c2cccnc2)n1 | 91 |
| CN(CC(=O)Nc1ccc(F)cc1)C(=O)c1ccc(-c2ccc(F)cc2)o1 | 3 |
| CCc1cn2c3c(cc(C(=O)N[C@@H](Cc4ccccc4)[C@H](O)CNC(C)(C)c4cccc(OC)c4)cc13)N(C)S(=O)(=O)C2.O=CO | 27 |
| CN(/N=C/C=C/c1ccc(Cl)cc1)c1nc(NCCc2ccc(O)cc2)nc(N2CCNCC2)n1 | 14 |
| Cc1cc(NCCC(=O)Nc2ccccc2)nc(NCc2ccccc2C)n1.O=C(O)C(F)(F)F | 6 |
| COc1ccc2[nH]c(C)cc(=NN=Cc3ccccc3F)c2c1 | 3 |
| COc1cc(-c2nc(-c3ccccc3)c(-c3ccccc3)[nH]2)cc(OC)c1O | 5 |
| CC[C@H](C)CNC(=O)c1cccc(-c2cccc(CN3CCC(N4CCCC4)CC3)c2)n1.O=C(O)C(F)(F)F | 9 |
| CCCC(C)Nc1nc(C)cc(NCCC(=O)Nc2ccc(OC)cc2)n1.O=C(O)C(F)(F)F (stereo not given) | 12 |
| Nc1c2ccccc2nc2cc(C(F)(F)F)ccc12 | 8 |
| CCc1c[nH]c2c(N3CCCCC3=O)cc(C(=O)N[C@@H](Cc3ccccc3)[C@H](O)CNCc3cccc(OC)c3)cc12.O=CO | 8 |
| O=C(c1ccc(F)c2ccccc12)N1CCc2cc3nccc(N4CCN5CCC[C@H]5C4)c3cc21 | 0 |
| Cc1ccc2nc(N(CCCn3ccnc3)C(=O)C=Cc3cccs3)sc2c1.Cl | 22 |
| COc1ccc(-c2onc(C(F)(F)F)c2-c2ccc(Br)cc2)c(O)c1 | 7 |
| Cc1ccc(-n2c(Sc3ncnc4sccc34)nnc2N2CCCC2)cc1 | 0 |
| CCCNC(=O)C1CCN(C(c2ccccc2)c2ccc(Cl)c(Cl)c2)CC1 (stereo not given) | 15 |
| Cc1ccc(S(=O)(=O)N2CCCN(C(=O)c3cc(-c4ccccc4)[nH]n3)CC2)cc1 | 11 |
| CCn1ccc2c(N3CCCCS3(=O)=O)cc(C(=O)N[C@@H](Cc3ccccc3)[C@H](O)CNC(C)(C)CCCC(C)C)cc21 | 23 |
| O=C(O)C(F)(F)F.O=[N+]([O-])c1cccc(CNCC2CCN(CCc3ccccc3)CC2)c1 | 15 |

| Compound | Inhibition [%] |
| --- | --- |
| Nc1cc(-c2ccc3ccccc3c2)nc2ccccc12 | 19 |
| Cc1cccc2nc(-c3ccc(-c4ccc(CN5CC(C)OC(C)C5)cc4)cc3)[nH]c12.O=C(O)C(F)(F)F (stereo not given) | 37 |
| FC(F)(F)c1ccc2[nH]c(-c3ccc(-c4cccc(CNCC5CCCO5)c4)s3)nc2c1.O=C(O)C(F)(F)F (stereo not given) | 37 |
| CC1=C(C(=O)Nc2cc3cn[nH]c3cc2F)C(c2ccc(Cl)c(NS(C)(=O)=O)c2)CC(=O)N1 (stereo not given) | 2 |
| COc1ccc(-c2ccc([N+](=O)[O-])cc2C(=O)NCC(C)Oc2ccc(C(F)(F)F)cc2)cc1 (stereo not given) | 6 |
| CCc1ccc(NC(=O)c2cccc(CN3CCCN(Cc4ccc(OC)cc4)CC3)c2)cc1.O=C(O)C(F)(F)F | 35 |
| CN1CCCC(CN2CCN(Cc3cccc(-c4cccc(-c5nc6ccccc6[nH]5)c4)c3)CC2)C1.O=C(O)C(F)(F)F (stereo not given) | 45 |
| CCCNCc1ccc(-c2ccc(CN(C(=O)c3nn(-c4ccccc4)nc3C)C3CC3)cc2)nc1.O=C(O)C(F)(F)F | 23 |
| CCN1CCC(N(Cc2ccc(-c3ccc(C(F)(F)F)cc3)cc2)C(=O)CCCCn2c(CCc3cccc(F)c3F)nc(=O)c3ccccc32)CC1 | 54 |
| CCCCNc1cc(NCCCC)c2c(n1)[nH]c1ccccc12 | 13 |
| CC(C)CCN1CCC(Oc2ccc(NC(=O)c3ccccc3)cc2Cl)CC1.O=C(O)C(F)(F)F | 17 |
| O=C(O)C(F)(F)F.O=C1OC2(CN1CC1CCN(Cc3ccc(-n4ccnc4)cc3)C1)c1ccccc1-c1ccccc12 (stereo not given) | 25 |
| COc1ccc(OC)c2c1CC1NCC2c2c(OC)ccc(OC)c21.Cl (stereo not given) | 2 |
| CCCCCc1ccc(N2C(N)=NC(N)=NC2(C)C)cc1.Cl | 59 |
| CCNc1cc(-c2cccc(OC)c2)nc(Nc2ccc(F)cc2)n1 | 11 |
| C[C@H](NC(=O)c1c(CN2CCC(NC(=O)CC(C)(C)C)CC2)c(-c2cccs2)nc2ccccc12)C1CCCCC1 | 0 |
| Cc1[nH]c(C)c(-c2ccc(-c3cccc(Cl)c3)nc2)c(=O)c1Cl | 15 |
| COc1cccc(C(=O)Nc2ccc(Nc3nc(C)cc(N(C)C)n3)cc2)c1OC | 0 |
| CN(C)CCOc1ccc2c(c1)OC(C)(C)C=C2c1cccc2ccccc12.Cl | 66 |
| O=C(Nc1cccc(CN2CCN(Cc3ccc(O)cc3)CC2)c1)c1ccc(-c2ccccc2)cc1.O=C(O)C(F)(F)F | 40 |
